# PubChem BioAssay AID1739 (National Center for Advancing Translational Sciences (NCATS), 2009)
# Results filed as inconclusive are left out. Unmarked numbers belong to inactive results. Activity calls are given as the source filed them. Calls follow the shape of the dose curve; as a rule, active = well fitted inhibition curve with a large enough effect; inconclusive = small, poorly fitted or top-dose-only effect; inactive = flat fitted curve, though single readings scatter.
# Assay: Counterscreen Assay for Enhancers of SMN2 Splice Variant Expression: Modulation of SMN1 Expression
# Conditions: HEK293 SMN1-luciferase reporter, luminescence, 30-36 h; series mostly up to 22.8 µM; activity change, negative = inhibition: at the top concentration
# How it was run: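 Luciferase counterscreen for nonspecific expression modulators: SMN1-luciferase chimera stably expressed in HEK293, 2000 cells/well, treated 30-36 h at 37C with compound or 4.5mM sodium butyrate control, then One Glo luminescence read.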
SMILES,"activity change, negative = inhibition",Potency
COc1nc(-c2ccccc2)nnc1-c1ccccc1,-17.3% [at 46.1 µM],
CCCc1sc(N2CCCC(C(N)=O)C2)nc1-c1ccccc1 (stereo not drawn),-5.38%,
O=c1[nH]c(=O)n(C2CCCO2)cc1Br (stereo not drawn),4.65%,
c1ccc(-c2nnc(-c3ccccc3)c(-c3c[nH]c4ccccc34)n2)cc1,-2.82%,
O=C(NCCCNCCCNC(=O)c1ccccn1)c1ccccn1,24.4% [at 46.1 µM],
CN1CCN(c2nc(-c3ccc(Br)cc3)nnc2-c2ccccc2)CC1,7.73%,
O=S(=O)(NC1CCCc2ccccc21)c1cnc[nH]1 (stereo not drawn),-8.82% [at 46.1 µM],
Brc1nc2ncnc(NCc3ccco3)c2[nH]1,-15.6% [at 46.1 µM],
Cc1nnc(-c2ccccc2)[nH]c1=O,-6.61%,
CC(/C=C/C(=O)NO)=C\[C@@H](C)C(=O)c1ccc(N(C)C)cc1,,7.94 µM (active)
Cc1ccc(C(=O)Cn2c3c(sc2=N)CCCC3)cc1,,7.94 µM (active)
COc1cccc(NC(=O)CSc2nc3ccccc3nc2N2CCOCC2)c1,,5.01 µM (active)
Cc1ccc(-c2nnc(-c3ccccc3)c(N3CCOCC3)n2)cc1,5.25%,
O=c1cc(N2CCN(c3cccc(Cl)c3)CC2)[nH]c(=O)n1C1CCCCC1,-20.8% [at 46.1 µM],
COc1ccc(CNC(=O)c2ccc(C(C)C)cc2)cc1,-15.6% [at 46.1 µM],
OCCCNc1nc(-c2ccc(Cl)cc2)nnc1-c1ccccc1,5.49%,
Clc1ccc(-c2nnc(-c3ccccc3)nc2N2CCSCC2)cc1,5.88%,
OCCCNc1nc(-c2ccc(Cl)cc2)nnc1-c1ccc(Br)cc1,1.41%,
CN(C)CCCN(C(=O)c1cccs1)c1nc(-c2ccccc2)cs1,-16%,
CN(Cc1ccccc1)Cc1c(F)cccc1F,-5.6% [at 46.1 µM],
O=C(O)c1cccc(COc2ccc(CO)cc2Cl)c1,,3.16 µM (active)
COC(=O)C1=C(C)NC(=O)/C1=C\c1cc(C)n(-c2ccccc2F)c1C,-7.23% [at 46.1 µM],
CCOC(=O)c1c(-c2cccc(C)c2)csc1NC(=O)c1c(-c2ccccc2)noc1C,,0.355 µM (active)
